For 36 compounds, Potency, activity, negative = inhibition and activity change, negative = inhibition results are on record in PubChem BioAssay (Tox21).

The target of test [1] is Acetylcholinesterase (Homo sapiens) (UniProt P22303). Kind of test: Acetylcholinesterase (AChE) small molecule antagonists: colormetric cell-based qHTS assay (AID 1347395). Further: nearly all actives have a fitted effect of over 30% in size. Further: potency means the concentration at half of the fitted maximal effect. The method, boiled down:
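After overnight attachment at 37 C, SH-SY5Y cells get 30 min compound exposure; detection cocktail (acetylthiocholine, DTNB) then incubates 90 min at 37 C, and absorbance reflects AChE-generated thiocholine.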

Test [2] shares this target. Kind of test: Acetylcholinesterase (AChE) small molecule antagonists: enzyme-based qHTS assay (AID 1347397). Further: nearly all actives have a fitted effect of over 55% in size. Further: potency means the concentration at half of the fitted maximal effect. As to conditions: Potency: AChE enzyme activity inhibition; outcome: AChE enzyme activity inhibition. In outline: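 Colorimetric DTNB read-out of thiocholine released from acetylthiocholine by recombinant human AChE (50 mU/mL as dispensed). Compounds were preincubated 30 min at RT before substrate/DTNB addition, with a 10 min RT reaction.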

For test [3] the target is unchanged. Nature of the test: Acetylcholinesterase (AChE) small molecule antagonists: fluorescence cell-based qHTS assay (AID 1347398). Further: nearly all actives have a fitted effect of over 50% in size. Further: potency means the concentration at half of the fitted maximal effect. As to conditions: Potency: AChE activity; outcome: AChE activity. The method, boiled down: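 SH-SY5Y, 2,000 cells/well, attached overnight; cmpd 30 min 37 C; acetylthiocholine/Thiolite Green cocktail 40 min RT; fluorescence Ex/Em 490/520 nm.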

Test [4] shares this target. Kind of test: Acetylcholinesterase (AChE) small molecule antagonists: enzyme-based qHTS assay with human liver microsomes (AID 1347399). Further: nearly all actives have a fitted effect of over 60% in size. As to conditions: Potency: qHTS inhibition; outcome: qHTS inhibition. In outline: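 Recombinant human AChE (50 mU/mL in the enzyme mix) and human liver microsomes (0.25 mg/mL final) were preincubated with compound and NADPH (0.25 mg/mL final) for 30 min at 37 C. Acetylthiocholine/DTNB was then added; thiocholine was read colorimetrically after 10 min at room temperature.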

The structures appear in SMILES notation. Where “and” joins values, the source holds several entries; their conditions need not be identical. Identical values can stand only once. Results filed as inconclusive are left out. A structure can be active in one record and inactive in another. Calls of active or inactive are those of the source. The call rests on the fitted dose curve.
On the % scale 0 is the no-effect control and ±100 the full control effect.

Chain of Acetylcholinesterase (Homo sapiens) (P22303 whole entry, looked up): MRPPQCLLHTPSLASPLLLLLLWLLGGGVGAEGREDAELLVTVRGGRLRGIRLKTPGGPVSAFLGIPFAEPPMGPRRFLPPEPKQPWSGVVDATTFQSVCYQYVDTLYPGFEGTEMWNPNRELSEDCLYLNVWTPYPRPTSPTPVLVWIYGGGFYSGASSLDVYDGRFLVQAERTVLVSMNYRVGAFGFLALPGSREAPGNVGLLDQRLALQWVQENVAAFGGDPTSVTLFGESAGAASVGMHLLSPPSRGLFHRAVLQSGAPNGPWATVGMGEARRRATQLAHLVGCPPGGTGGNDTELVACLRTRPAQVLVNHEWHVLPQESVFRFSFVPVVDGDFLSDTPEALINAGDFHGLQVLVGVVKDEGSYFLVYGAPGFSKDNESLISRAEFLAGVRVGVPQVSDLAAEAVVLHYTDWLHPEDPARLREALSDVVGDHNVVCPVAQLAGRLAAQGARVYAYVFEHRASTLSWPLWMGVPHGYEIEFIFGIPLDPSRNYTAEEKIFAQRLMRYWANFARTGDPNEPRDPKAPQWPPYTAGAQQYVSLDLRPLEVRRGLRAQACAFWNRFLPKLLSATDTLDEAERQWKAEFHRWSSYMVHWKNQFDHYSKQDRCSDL

With `C=C1C(CCl)(CCl)C2(Cl)C(Cl)C(Cl)C1(Cl)C2(Cl)Cl` (centres undefined), the Potency result in test [1], in test [2], in test [3] and in test [4] was “inactive” in each case.
Regarding `CC(C)CCCCCOC(=O)CCCCC(=O)OCCCCCC(C)C`, the Potency entry in test [1], in test [2], in test [3] and in test [4] was “inactive” in each case.
Turning to `COc1cccc(O)c1`, the Potency result in test [1], in test [2], in test [3] and in test [4] was “inactive” in each case.
Turning to `CCc1ccc2c(c1)C(=O)c1ccccc1C2=O`, the Potency result in test [1], in test [2], in test [3] and in test [4] was “inactive” throughout.
On to `O=C1CCCCCN1`, for which the Potency entry in test [1], in test [2], in test [3] and in test [4] was “inactive” throughout.
On to `CCCCOCCOC(=O)c1ccccc1C(=O)OCCOCCCC`, for which the Potency result in test [1], in test [2], in test [3] and in test [4] was “inactive” in each case.
With `O=C(OCc1ccccc1)c1ccccc1`, the Potency entry in test [1], in test [2], in test [3] and in test [4] was “inactive” each time.
With `C/C=C/c1ccc(O)c(OC)c1`, the Potency entry in test [1], in test [2], in test [3] and in test [4] was “inactive” in each case.
On to `CCOC(=O)C(C#N)=C(c1ccccc1)c1ccccc1`, for which the Potency result in test [1], in test [2], in test [3] and in test [4] was “inactive” each time.
For the compound `[O]=[Bi]`, in test [1], the activity, negative = inhibition is 1.07% [at 10.5 µM] (inactive). The activity change, negative = inhibition is 2.59% [at 10.5 µM] (inactive) in test [2], 3.63% [at 10.5 µM] (inactive) in test [3] and -4.69% [at 10.5 µM] (inactive) in test [4].
Take `CC1CCCC(=O)C1=O` (centres undefined): the Potency result in test [1], in test [2], in test [3] and in test [4] was “inactive” each time.
Take `OCC(O)CS` (centres undefined): the Potency result in test [1], in test [2], in test [3] and in test [4] was “inactive” in each case.
In the case of `CC(O)CO` (centres undefined), the Potency result in test [1], in test [2], in test [3] and in test [4] was “inactive” throughout.
For the compound `CCC(=O)OCCc1ccccc1`, the Potency entry in test [1], in test [2], in test [3] and in test [4] was “inactive” in each case.
For the compound `C1CCSC1`, the Potency result in test [1], in test [2], in test [3] and in test [4] was “inactive” each time.
For the compound `NC(=O)c1cccnc1`, the Potency result in test [1], in test [2], in test [3] and in test [4] was “inactive” throughout.
As for `O=C1OC2(c3ccccc31)c1cc(I)c(O)c(I)c1Oc1c2cc(I)c(O)c1I`, the Potency in test [1] is 36 µM (active) and inactive; in test [2] it was 40.4 µM (active) and inactive. The Potency entry in test [3] and in test [4] was “inactive” each time.
In the case of `Cc1ccc2c(Cl)cc(Cl)c(O)c2n1`, the Potency entry in test [1], in test [2], in test [3] and in test [4] was “inactive” each time.
Consider `C[C@@H]1O[C@@H](O[C@@H]2[C@@H](O)[C@H](OCCc3ccc(O)c(O)c3)O[C@H](CO[C@@H]3O[C@H](CO)[C@@H](O)[C@H](O)[C@H]3O)[C@H]2OC(=O)/C=C/c2ccc(O)c(O)c2)[C@H](O)[C@H](O)[C@H]1O`, for which the Potency result in test [1], in test [2], in test [3] and in test [4] was “inactive” each time.
As for `Cc1cccc2cccnc12`, the Potency entry in test [1], in test [2], in test [3] and in test [4] was “inactive” each time.
For `Cc1ccc(NC=O)c(C)c1`, the Potency result in test [1], in test [2], in test [3] and in test [4] was “inactive” each time.
`COS(=O)(=O)O`: the Potency entry in test [1], in test [2], in test [3] and in test [4] was “inactive” throughout.
Regarding `Cc1cccnc1`, the Potency entry in test [1], in test [2], in test [3] and in test [4] was “inactive” each time.
In the case of `CC(=O)[C@H]1CC[C@H]2[C@@H]3CC=C4C[C@@H](O)CC[C@]4(C)[C@H]3CC[C@]12C`, the Potency entry in test [1], in test [2], in test [3] and in test [4] was “inactive” in each case.
Consider `O=S(=O)(O)c1ccc2cc(O)ccc2c1`, for which the Potency entry in test [1], in test [2], in test [3] and in test [4] was “inactive” throughout.
Turning to `CC(COCC(C)OC(=O)c1ccccc1)OC(=O)c1ccccc1` (centres undefined), the Potency entry in test [1], in test [2], in test [3] and in test [4] was “inactive” in each case.
On to `CCCc1c(OCCCCc2nn[nH]n2)ccc(C(C)=O)c1O`, for which the Potency entry in test [1], in test [2], in test [3] and in test [4] was “inactive” in each case.
For `C=CCn1c(=O)n([C@@H]2O[C@H](CO)[C@@H](O)[C@H]2O)c2nc(N)[nH]c(=O)c21`, the Potency entry in test [1], in test [2], in test [3] and in test [4] was “inactive” throughout.
`CCCCCCCC/C=C\CCCCCCCC(=O)O`: the Potency result in test [1], in test [2], in test [3] and in test [4] was “inactive” throughout.
In the case of `c1cc2ccc3ccc4ccc5cccc6c(c1)c2c3c4c56`, in test [1], the activity, negative = inhibition was 3.35% [at 4.07 µM] (inactive). Also, the activity change, negative = inhibition was 0.28% [at 4.07 µM] (inactive) in test [2], 9.19% [at 3.98 µM] (inactive) in test [3] and 0.324% [at 4.07 µM] (inactive) in test [4].
Consider `CCO[Si](CC)(OCC)OCC`, for which the Potency result in test [1], in test [2], in test [3] and in test [4] was “inactive” in each case.
With `C=CC(C)CCCC(C)(C)O` (centres undefined), the Potency result in test [1] was “inactive and 28.3 µM (active)”; in test [2] it was “inactive and 25.2 µM (active)”; in test [3], “inactive and 22.4 µM (active)”. Besides, the Potency result in test [4] is “inactive”.
Regarding `O=C(O)CC(O)C(=O)O` (centres undefined), the Potency result in test [1], in test [2], in test [3] and in test [4] was “inactive” throughout.
Regarding `Cn1sccc1=O`, in test [1], the Potency entry is “inactive and 71 µM (active)”. The Potency entry in test [2], in test [3] and in test [4] was “inactive” each time.
In the case of `O=C1c2ccccc2C(=O)C1c1ccccc1`, the Potency entry in test [1], in test [2], in test [3] and in test [4] was “inactive” in each case.
With `CCCCCCCCCCCCCCCCC(=O)O`, the Potency entry in test [1], in test [2], in test [3] and in test [4] was “inactive” throughout.
